Results published in PubChem BioAssay (Tox21).
Inconclusive results are not listed. Entries that show only a call come without a potency. The source made the active and inactive calls. Unless noted, the call rests on the fitted dose curve.

System: not listed separately
Assay: qHTS assay to identify small molecule antagonists of the retinoid-related orphan receptor gamma (ROR-gamma) signaling pathway - cell viability counter screen (AID 1159520; active means well fitted curve in the direction sought with a large enough effect in the repeat runs; an effect the other way counts as inactive or inconclusive; further: nearly all actives have a fitted effect of over 50% in size)
Conditions: Tet-on RORgamma CHO cells viability, ATP luminescence, 16 h; series mostly up to 92.4 µM
Outline: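 Tet-on ROR gamma CHO cells (1,000/well) were plated 4 hr, given compounds in DMSO for 2 hr at 37 C, then induced with 1 uM final doxycycline for 16 hr. Viability was read as ATP by CellTiter-Glo luminescence after 30 min.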

Row | SMILES | Potency
1 | O=P(c1ccccc1)(c1ccccc1)c1ccccc1 | inactive
2 | COc1cc(C)c(Cc2cnc(N)nc2N)cc1OC | inactive
3 | C=C[Si]1(C)O[Si](C)(C=C)O[Si](C)(C=C)O[Si](C)(C=C)O1 (stereo unspecified) | inactive
4 | O=C(O)c1ccc(O)c(O)c1 | inactive
5 | O=[N+]([O-])c1ccc(Cl)cc1Cl | inactive
6 | O=C(O)c1ccccc1-n1cc(C(=O)O)c(=O)c2cc(Nc3c(F)cc(F)cc3Cl)c(Cl)cc21 | inactive
7 | Cc1c(Cl)cccc1[N+](=O)[O-] | inactive
8 | CC(=O)c1ccc(Cl)c(Cl)c1Cl | inactive
9 | Nc1ccc(F)cc1F | inactive

Biological target: Nuclear receptor ROR-gamma (Homo sapiens) (UniProt P51449)
Assay: qHTS assay to identify small molecule antagonists of the retinoid-related orphan receptor gamma (ROR-gamma) signaling pathway (AID 1159521; active means well fitted curve in the direction sought with a large enough effect in the repeat runs; an effect the other way counts as inactive or inconclusive; further: nearly all actives have a fitted effect of over 50% in size; further: potency means the concentration at half of the fitted maximal effect)
Conditions: Tet-on RORgamma CHO cells, RORE-luciferase, 16 h; series mostly up to 92.4 µM
Outline: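 Readout: ONE-Glo luciferase luminescence, 30 min at room temperature. System: Tet-on RORγ CHO, RORE-LUC. Sequence: compound 2 h, doxycycline 1 uM final, 16 h at 37 C.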

Row | SMILES | Potency
10 | COc1ccc(/C=C/S(=O)(=O)NC(=O)c2ccc(C)cc2Cl)cc1 | inactive
11 | O=C(Cl)c1cc(Cl)cc(Cl)c1 | inactive
12 | O=C(NC1CCN(CCc2c[nH]c3ccccc23)CC1)c1ccccc1 | inactive
13 | Cc1ccccc1CCO | inactive
14 | Cc1c(N=C=O)cccc1N=C=O | inactive
15 | CC(C)Cc1nccs1 | inactive
16 | O=C1CCCN1CCO | inactive
17 | S=c1[nH][nH]c(=S)s1 | inactive
18 | CC(C)CCCCCOC(=O)CS | inactive
19 | CC(=O)CC/C=C(\C)CC/C=C(\C)CC/C=C(\C)CCC=C(C)C | inactive
20 | CCCCCCC/C=C/C=O | inactive
21 | CCOCCn1c(N2CCCN(C)CC2)nc2ccccc21 | inactive
22 | CC(C)C[C@H](NC(=O)[C@H](Cc1ccccc1)NC(=O)c1cnccn1)B(O)O | 47.3 nM (active)
23 | O=C(N[C@@H](Cc1ccccc1)[C@@H](O)C(=O)N1C[C@@H](O)[C@@H](O)C1)c1cc2cc(Cl)ccc2[nH]1 | inactive
24 | CCOc1cc(OCC)c(C(C)=O)cc1OCC | inactive
25 | COc1ccc(/C=C/c2cc(OC)cc(=O)o2)cc1 | inactive
26 | O=C(O)c1ccccc1[N+](=O)[O-] | inactive
27 | CCCCCCCCNC | inactive
28 | C[Si](C)(C)O[Si](C)(C)O[Si](C)(C)C | inactive
29 | CC(C)CCCCCCCOC(=O)c1ccc(C(=O)OCCCCCCCC(C)C)c(C(=O)OCCCCCCCC(C)C)c1 | inactive
30 | Nc1ccc(-c2ccc(F)cc2)cc1 | inactive
31 | Nc1ccc(C(=O)Oc2ccccc2)c(O)c1 | inactive
32 | CC(C)C/C=C(\C=O)c1ccccc1 | inactive
33 | O=P(c1ccccc1)(c1ccccc1)c1ccccc1 | inactive
34 | C=C[Si]1(C)O[Si](C)(C=C)O[Si](C)(C=C)O[Si](C)(C=C)O1 (stereo unspecified) | inactive
35 | O=C(O)c1ccc(O)c(O)c1 | inactive
36 | C/C(=C\C(C)CC(C)CC(C)C)C1CC(=O)OC1=O (stereo unspecified) | inactive
37 | CCN(CC)CC(=O)OCC(=O)[C@@]1(O)CC[C@H]2[C@@H]3CCC4=CC(=O)CC[C@]4(C)[C@H]3[C@@H](O)C[C@@]21C | inactive

System: not listed separately
Assay: qHTS assay to identify small molecule agonists of the AP-1 signaling pathway - cell viability counter screen (AID 1159525); further: nearly all actives have a fitted effect of over 55% in size
Conditions: ME-180 AP-1-bla cells viability, ATP luminescence, 5 h; series mostly up to 76.8 µM
Outline: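 ME-180 AP-1-bla, 2500 cells/well, Opti-MEM + 0.5% dialyzed FBS; overnight 37 °C; cpd 15-pt titration, 5 h 37 °C; CellTiter-Glo 30 min RT; luminescence read; normalised to TOAB and DMSO controls.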

Row | SMILES | outcome
38 | COc1ccc(/C=C/S(=O)(=O)NC(=O)c2ccc(C)cc2Cl)cc1 | inactive
39 | O=C(Cl)c1cc(Cl)cc(Cl)c1 | inactive
40 | O=C(NC1CCN(CCc2c[nH]c3ccccc23)CC1)c1ccccc1 | inactive
41 | Cc1ccccc1CCO | inactive
42 | Cc1c(N=C=O)cccc1N=C=O | inactive
43 | CC(C)Cc1nccs1 | inactive
44 | O=C1CCCN1CCO | inactive
45 | CC/C=C\CCO | inactive
46 | S=c1[nH][nH]c(=S)s1 | inactive
47 | CC(C)CCCCCOC(=O)CS | inactive
48 | CC(=O)CC/C=C(\C)CC/C=C(\C)CC/C=C(\C)CCC=C(C)C | inactive
49 | CC/C=C/CCO | inactive
50 | CCCCCCC/C=C/C=O | inactive
51 | CCOCCn1c(N2CCCN(C)CC2)nc2ccccc21 | inactive
52 | CC(C)C[C@H](NC(=O)[C@H](Cc1ccccc1)NC(=O)c1cnccn1)B(O)O | inactive
53 | O=C(N[C@@H](Cc1ccccc1)[C@@H](O)C(=O)N1C[C@@H](O)[C@@H](O)C1)c1cc2cc(Cl)ccc2[nH]1 | inactive
54 | C=CC(=O)OCCCCCCCCCC | inactive
55 | CCOc1cc(OCC)c(C(C)=O)cc1OCC | inactive
56 | COc1ccc(/C=C/c2cc(OC)cc(=O)o2)cc1 | inactive
57 | O=C(O)c1ccccc1[N+](=O)[O-] | inactive

Row | SMILES | outcome
58 | CCCCCCCCNC | inactive
59 | C[Si](C)(C)O[Si](C)(C)O[Si](C)(C)C | inactive
60 | CC(C)CCCCCCCOC(=O)c1ccc(C(=O)OCCCCCCCC(C)C)c(C(=O)OCCCCCCCC(C)C)c1 | inactive
61 | Nc1ccc(-c2ccc(F)cc2)cc1 | inactive
62 | Nc1ccc(C(=O)Oc2ccccc2)c(O)c1 | inactive
63 | O=C(O)c1cc(C(=O)O)cc([N+](=O)[O-])c1 | inactive
64 | CC(C)C/C=C(\C=O)c1ccccc1 | inactive
65 | CC(C)(Cc1c[nH]c2ccccc12)NCC(O)COc1ccccc1C#N (stereo unspecified) | inactive
66 | O=P(c1ccccc1)(c1ccccc1)c1ccccc1 | inactive
67 | COc1cc(C)c(Cc2cnc(N)nc2N)cc1OC | inactive
68 | C=C[Si]1(C)O[Si](C)(C=C)O[Si](C)(C=C)O[Si](C)(C=C)O1 (stereo unspecified) | inactive
69 | O=C(O)c1ccc(O)c(O)c1 | inactive
70 | O=[N+]([O-])c1ccc(Cl)cc1Cl | inactive
71 | O=C(O)c1ccccc1-n1cc(C(=O)O)c(=O)c2cc(Nc3c(F)cc(F)cc3Cl)c(Cl)cc21 | inactive
72 | Cc1c(Cl)cccc1[N+](=O)[O-] | inactive
73 | CC(=O)c1ccc(Cl)c(Cl)c1Cl | inactive
74 | Nc1ccc(F)cc1F | inactive
75 | C/C(=C\C(C)CC(C)CC(C)C)C1CC(=O)OC1=O (stereo unspecified) | inactive
76 | CCN(CC)CC(=O)OCC(=O)[C@@]1(O)CC[C@H]2[C@@H]3CCC4=CC(=O)CC[C@]4(C)[C@H]3[C@@H](O)C[C@@]21C | inactive
